# Experimental data reported in PubChem BioAssay AID1159580 (chemical genetic matrix, 2015).
# About 2,000 (36%) of roughly 5,500 compounds were called active. About 18% were inconclusive and are not listed. The list shows a part of the results. Unmarked numbers belong to inactive results. No stated cut-off is given here; in the data, active means normalized growth mostly below about 0.91 (no sharp cut-off); inconclusive means no clear call, values can overlap the other calls; inactive means mostly above about 0.92.
# Assay: chemical genetic growth profiling, strain panel (AID 1159580);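 further: tested at 20 µM; growth read once vehicle control cultures reached saturation at 30 °C; 1 = growth at the plate median or of vehicle wells; lower values mean less growth of the strain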
# Conditions: growth OD
# [1] = S. cerevisiae deletion strains, locus YAL013W, strain DEP1, active compounds read low
# [2] = S. cerevisiae deletion strains, locus YBR229C, strain ROT2, active compounds read low
# [3] = S. cerevisiae deletion strains, locus YDL101C, strain DUN1, active compounds read low
# [4] = S. cerevisiae deletion strains, locus YDR150W, strain NUM1, active compounds read low
# [5] = S. cerevisiae deletion strains, locus YEL061C, strain CIN8, active compounds read low
# [6] = S. cerevisiae deletion strains, locus YGR078C, strain PAC10, active compounds read low
# [7] = S. cerevisiae deletion strains, locus YHR030C, strain SLT2, active compounds read low
# [8] = S. cerevisiae deletion strains, locus YHR087W, strain rtc3, active compounds read low
# [9] = S. cerevisiae deletion strains, locus YJR043C, strain POL32, active compounds read low
# [10] = S. cerevisiae deletion strains, locus YJR075W, strain HOC1, active compounds read low
# [11] = S. cerevisiae deletion strains, locus YKL190W, strain CNB1, active compounds read low
# [12] = S. cerevisiae deletion strains, locus YLR039C, strain RIC1, active compounds read low
# [13] = S. cerevisiae deletion strains, locus YLR058C, strain SHM2 (second series), active compounds read low
# [14] = S. cerevisiae deletion strains, locus YLR085C, strain ARP6, active compounds read low
# [15] = S. cerevisiae deletion strains, locus YLR262C, strain YPT6, active compounds read low
# [16] = S. cerevisiae deletion strains, locus YML094W, strain GIM5, active compounds read low
# [17] = S. cerevisiae deletion strains, locus YMR219W, strain ESC1, active compounds read low
# [18] = S. cerevisiae deletion strains, locus YMR263W, strain SAP30, active compounds read low
# [19] = S. cerevisiae deletion strains, locus YNL153C, strain GIM3, active compounds read low
# [20] = S. cerevisiae deletion strains, locus YNL298W, strain CLA4 (second series), active compounds read low
# [21] = S. cerevisiae deletion strains, locus YNL322C, strain KRE1, active compounds read low
# [22] = S. cerevisiae deletion strains, locus YNR030W, strain Alg12, active compounds read low
# [23] = S. cerevisiae deletion strains, locus YPL055C, strain LGE1, active compounds read low
# [24] = S. cerevisiae deletion strains, locus YPR135W, strain CTF4, active compounds read low
# [25] = S. cerevisiae strains, strain wild type, active compounds read low
structure (smiles),measurement,setting,value
NC(N)=NC(N)=Nc1ccccc1C(F)(F)F,normalized growth,[1],0.987
same,normalized growth,[2],0.982
same,normalized growth,"S. cerevisiae deletion strains, locus YCL061C, strain MRC1, active compounds read low",1.01
same,normalized growth,[3],0.969
same,normalized growth,[4],0.895
same,normalized growth,[5],0.993
same,normalized growth,[6],0.979
same,normalized growth,[7],0.935
same,normalized growth,[8],0.966
same,normalized growth,[9],0.998
same,normalized growth,[10],1.01
same,normalized growth,[11],0.997
same,normalized growth,[12],0.989
same,normalized growth,[13],0.982
same,normalized growth,[14],1.01
same,normalized growth,[15],0.997
same,normalized growth,[16],0.923
same,normalized growth,[17],0.987
same,normalized growth,[18],1.06
same,normalized growth,"S. cerevisiae deletion strains, locus YNL128W, strain TEP1, active compounds read low",0.984
same,normalized growth,[19],1.02
same,normalized growth,[20],0.938
same,normalized growth,[21],0.993
same,normalized growth,[22],0.983
same,normalized growth,[23],0.962
same,normalized growth,[24],0.922
same,normalized growth,[25],0.986
CCOC(=O)c1sc(S(C)=NC(=O)Nc2ccc(Cl)cc2)c2c1CCC=C2 (stereo unspecified),normalized growth,"S. cerevisiae deletion strains, locus YAR019C, strain CDC15, active compounds read low",0.985
same,normalized growth,"S. cerevisiae deletion strains, locus YBL105C, strain PKC1, active compounds read low",0.974
same,normalized growth,"S. cerevisiae deletion strains, locus YBR135W, strain CKS1, active compounds read low",0.974
same,normalized growth,"S. cerevisiae deletion strains, locus YBR136W, strain MEC1, active compounds read low",0.974
same,normalized growth,"S. cerevisiae deletion strains, locus YBR160W, strain CDC28, active compounds read low",0.978
same,normalized growth,"S. cerevisiae deletion strains, locus YDL017W, strain CDC7, active compounds read low",0.979
same,normalized growth,"S. cerevisiae deletion strains, locus YDL028C, strain MPS1, active compounds read low",0.971
same,normalized growth,[3],0.97
same,normalized growth,"S. cerevisiae deletion strains, locus YDL108W, strain KIN28, active compounds read low",0.972
same,normalized growth,"S. cerevisiae deletion strains, locus YDL132W, strain cdc53, active compounds read low",0.965
same,normalized growth,"S. cerevisiae deletion strains, locus YDL214C, strain PRR2, active compounds read low",0.922
same,normalized growth,"S. cerevisiae deletion strains, locus YDR052C, strain DBF4, active compounds read low",0.981
same,normalized growth,"S. cerevisiae deletion strains, locus YDR054C, strain cdc34, active compounds read low",0.974
same,normalized growth,"S. cerevisiae deletion strains, locus YDR226W, strain ADK1, active compounds read low",0.963
same,normalized growth,"S. cerevisiae deletion strains, locus YDR477W, strain SNF1, active compounds read low",0.937
same,normalized growth,"S. cerevisiae deletion strains, locus YER123W, strain YCK3, active compounds read low",0.923
same,normalized growth,"S. cerevisiae deletion strains, locus YER133W, strain GLC7, active compounds read low",0.945
same,normalized growth,"S. cerevisiae deletion strains, locus YFL009W, strain cdc4, active compounds read low",0.973
same,normalized growth,"S. cerevisiae deletion strains, locus YFL029C, strain CAK1, active compounds read low",0.977
same,normalized growth,"S. cerevisiae deletion strains, locus YFR003C, strain YPI1, active compounds read low",0.976
same,normalized growth,"S. cerevisiae deletion strains, locus YFR019W, strain FAB1, active compounds read low",0.94
same,normalized growth,"S. cerevisiae deletion strains, locus YFR028C, strain CDC14, active compounds read low",0.975
same,normalized growth,"S. cerevisiae deletion strains, locus YGR040W, strain KSS1, active compounds read low",0.922
same,normalized growth,"S. cerevisiae deletion strains, locus YGR052W, strain FMP48, active compounds read low",0.954
same,normalized growth,"S. cerevisiae deletion strains, locus YGR092W, strain DBF2, active compounds read low",0.947
same,normalized growth,[7],1.05
same,normalized growth,"S. cerevisiae deletion strains, locus YHR079C, strain IRE1, active compounds read low",1.01
same,normalized growth,"S. cerevisiae deletion strains, locus YHR082C, strain KSP1, active compounds read low",1.02
same,normalized growth,"S. cerevisiae deletion strains, locus YHR205W, strain SCH9, active compounds read low",0.959
same,normalized growth,"S. cerevisiae deletion strains, locus YIL147C, strain SLN1, active compounds read low",0.968
same,normalized growth,"S. cerevisiae deletion strains, locus YJL095W, strain BCK1, active compounds read low",0.963
same,normalized growth,"S. cerevisiae deletion strains, locus YJL128C, strain PBS2, active compounds read low",0.94
same,normalized growth,"S. cerevisiae deletion strains, locus YJL157C, strain FAR1, active compounds read low",0.941
same,normalized growth,"S. cerevisiae deletion strains, locus YJR016C, strain ILV3, active compounds read low",0.976
same,normalized growth,"S. cerevisiae deletion strains, locus YJR066W, strain TOR1 (second series), active compounds read low",0.923
same,normalized growth,"S. cerevisiae deletion strains, locus YJR066W, strain TOR1, active compounds read low",1.02
same,normalized growth,"S. cerevisiae deletion strains, locus YKL048C, strain ELM1, active compounds read low",0.96
same,normalized growth,"S. cerevisiae deletion strains, locus YKL067W, strain YNK1, active compounds read low",0.938
same,normalized growth,"S. cerevisiae deletion strains, locus YKL101W, strain HSL1, active compounds read low",0.902
same,normalized growth,"S. cerevisiae deletion strains, locus YKL193C, strain SDS22, active compounds read low",0.974
same,normalized growth,"S. cerevisiae deletion strains, locus YKL203C, strain TOR2, active compounds read low",1.02
same,normalized growth,"S. cerevisiae deletion strains, locus YLR113W, strain HOG1, active compounds read low",0.859 (active)
same,normalized growth,"S. cerevisiae deletion strains, locus YLR133W, strain CKI1, active compounds read low",0.926
same,normalized growth,"S. cerevisiae deletion strains, locus YLR403W, strain SFP1, active compounds read low",0.953
same,normalized growth,"S. cerevisiae deletion strains, locus YML070W, strain DAK1, active compounds read low",0.916
same,normalized growth,"S. cerevisiae deletion strains, locus YMR001C, strain CDC5, active compounds read low",0.978
same,normalized growth,"S. cerevisiae deletion strains, locus YMR205C, strain PFK2 (second series), active compounds read low",0.951
same,normalized growth,"S. cerevisiae deletion strains, locus YMR277W, strain FCP1, active compounds read low",0.974
same,normalized growth,"S. cerevisiae deletion strains, locus YNL006W, strain LST8, active compounds read low",0.982
same,normalized growth,"S. cerevisiae deletion strains, locus YNL020C, strain ARK1, active compounds read low",0.93
same,normalized growth,"S. cerevisiae deletion strains, locus YNL161W, strain CBK1, active compounds read low",0.978
same,normalized growth,"S. cerevisiae deletion strains, locus YNL183C, strain NPR1, active compounds read low",1
same,normalized growth,"S. cerevisiae deletion strains, locus YNL207W, strain RIO2, active compounds read low",0.968
same,normalized growth,"S. cerevisiae deletion strains, locus YNL222W, strain SSU72, active compounds read low",0.975
same,normalized growth,"S. cerevisiae deletion strains, locus YNL307C, strain MCK1 (second series), active compounds read low",0.951
same,normalized growth,"S. cerevisiae deletion strains, locus YOL078W, strain AVO1, active compounds read low",0.96
same,normalized growth,"S. cerevisiae deletion strains, locus YOL136C, strain PFK27, active compounds read low",0.895
same,normalized growth,"S. cerevisiae deletion strains, locus YOR061W, strain CKA2, active compounds read low",0.945
same,normalized growth,"S. cerevisiae deletion strains, locus YOR119C, strain RIO1, active compounds read low",0.998
same,normalized growth,"S. cerevisiae deletion strains, locus YOR231W, strain MKK1, active compounds read low",0.894
same,normalized growth,"S. cerevisiae deletion strains, locus YOR329C, strain SCD5, active compounds read low",0.976
same,normalized growth,"S. cerevisiae deletion strains, locus YPL031C, strain PHO85, active compounds read low",0.94
same,normalized growth,"S. cerevisiae deletion strains, locus YPL153C, strain RAD53, active compounds read low",0.953
same,normalized growth,"S. cerevisiae deletion strains, locus YPL204W, strain HRR25, active compounds read low",0.9
same,normalized growth,"S. cerevisiae deletion strains, locus YPL209C, strain IPL1, active compounds read low",0.968
same,normalized growth,"S. cerevisiae deletion strains, locus YPL256C, strain CLN2, active compounds read low",0.999
same,normalized growth,"S. cerevisiae deletion strains, locus YPR025C, strain CCL1, active compounds read low",0.981
same,normalized growth,"S. cerevisiae deletion strains, locus YPR106W, strain ISR1, active compounds read low",0.962
same,normalized growth,"S. cerevisiae deletion strains, locus YPR111W, strain DBF20, active compounds read low",0.985
same,normalized growth,"S. cerevisiae deletion strains, strain NNK1, active compounds read low",0.961
same,normalized growth,"S. cerevisiae deletion strains, strain TSCII, active compounds read low",0.97
CCOC(=O)c1sc2sc(C(=O)c3ccc(Cl)cc3)c(C)c2c1C,normalized growth,[1],1
same,normalized growth,[2],1.03
same,normalized growth,[3],1
same,normalized growth,"S. cerevisiae deletion strains, locus YDL134C, strain PPH21, active compounds read low",1.01
same,normalized growth,[4],0.91
same,normalized growth,[5],1.02
same,normalized growth,[6],1.01
same,normalized growth,[7],1.1
same,normalized growth,[8],1.01
same,normalized growth,[9],0.991
same,normalized growth,[10],1.03
same,normalized growth,[11],1.02
same,normalized growth,[12],1.06
same,normalized growth,[13],1.01
same,normalized growth,[14],1.06
same,normalized growth,[15],1.06
same,normalized growth,[16],1.01
same,normalized growth,[17],1
same,normalized growth,[18],0.937
same,normalized growth,"S. cerevisiae deletion strains, locus YMR307W, strain GAS1, active compounds read low",1.07
same,normalized growth,[19],1
same,normalized growth,[20],1.05
same,normalized growth,[21],1.01
same,normalized growth,[22],1.03
same,normalized growth,[23],0.904
same,normalized growth,"S. cerevisiae deletion strains, locus YPL241C, strain CIN2, active compounds read low",1.01
same,normalized growth,[24],1.09
same,normalized growth,[25],1.02
